# From PubChem BioAssay (NCI)
# Compounds without any hit were thinned out: in the full panel of roughly 83,000, 20% have a hit.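 Single-dose data. Exposure time 48 hours. Values below 10 considered active.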 A number with no mark means an inactive call. Calls of active or inactive are those of the source.
# Test system: HL-60(TB) leukemia
# Experiment: NCI-60 one-dose screen, 48 h (100 = growth as untreated, 0 = no growth, -100 = all killed)
# Settings: 10 µM unless noted
row,Structure (SMILES),growth
1,CCN(CC)c1nc(SCC(=O)Nc2nc3ccc(C)cc3s2)nc(-c2ccccc2)c1C#N,96.5%
2,COc1cc(-c2nc3c(ncc4ccc(=O)n(-c5ccccc5)c43)s2)cc(OC)c1OC,94.1%
3,O=S(=O)(c1ccccc1)n1cc2c(c1-c1ccccc1)CCc1sc(Nc3ccccc3)nc1-2,94.1%
4,S=C1NC2(c3ccccc3)CCC(=S)N2c2ccccc21 (stereo not given),104%
5,C[C@]12CCc3nc(Nc4ccccc4)sc3C1=CC[C@@H]1[C@@H]2CC[C@]2(C)/C(=N/NC(N)=S)CC[C@@H]12,49%
6,CNC(=O)c1c(NC(=O)c2ccc(C(C)(C)C)cc2)sc2c1CCC(=O)C2,-13.2% (active)
7,Cn1cc(-c2ccc(F)c(C(F)(F)F)c2)nc1C1CCN(c2ncnc3[nH]ncc23)CC1,84.7%
8,Nc1cc(-c2ccc(Cl)cc2)nn1-c1nnc(/C=C/c2ccco2)c(=O)[nH]1,52.2%
9,CCc1cc2n(n1)-c1ncc(C(=O)OC)cc1Oc1ccccc1-2,105%
10,Oc1cc(/C=C/c2nc(N3CCOCC3)c3cc(Cl)c(Cl)cc3n2)cc(O)c1O,99.4%
11,O=C(c1ccccc1)N(CCCl)C(=O)N(CCCl)C(=O)c1ccccc1,90.6%
12,COc1ccc(NC(=O)COCCOCCNC[C@@H]2C(=O)O[C@H]3[C@H]2CC/C(COC(=O)OC/C2=C/CC[C@@]4(C)O[C@H]4[C@H]4OC(=O)[C@@H](CN(C)C)[C@@H]4CC2)=C\CC[C@@]2(C)O[C@@H]32)c(O)c1C(N)=O,-48.2% (active)
13,CCCCCN1C(=O)/C(=c2\sc3n(c2=O)C2C(NN=3)N(CC)C(=O)N2CC)c2ccccc21 (stereo not given),-56.6% (active)
14,Cc1ccc(-c2cc3c(SCC(=O)Nc4cc(C(F)(F)F)ccc4Cl)nccn3n2)cc1,12.6%
15,CC/C(=C(\c1ccc(OCCN2CCCCCCC2)cc1)c1ccc(OC(=O)C2CCCCC2)cc1)c1ccc(Cl)cc1,77.8%
16,CCCCCCCCCCCCCCCCCC[n+]1ccc2c(C)c3c(c(C)c2c1)c1cc(O)ccc1n3CC,30.2%
17,CN(C)CCCC1(c2ccc(F)cc2)OCc2cc(-c3csc4ccccc34)ccc21 (stereo not given),-52.1% (active)
18,O=C(Nc1cccc(Cl)c1)c1cc(N=Nc2ccc([N+](=O)[O-])cc2Cl)ccc1O,38.2%
19,O=C1Nc2ccccc2/C1=C\c1cccc(/C=C2/C(=O)Nc3ccccc32)n1,-48.6% (active)
20,COc1ccc(C(=O)Cn2c(C(=O)c3ccccc3)nc3ccccc32)cc1,-27.5% (active)
21,COc1ccc2cc(Cn3cc[n+](Cc4ccc5ccccc5c4)c3)ccc2c1,-46.6% (active)
22,CCCS(=O)(=O)Nc1ccc(F)c(C(=O)c2c[nH]c3ncc(-c4ccc(OCCCC5CCCCN5)nc4)cc23)c1F (stereo not given),97.4%
23,COc1nc(N)nc2c1ncn2C1OC(CO)CC1O (stereo not given),98.9%
24,CCN(Cc1ccccc1)c1ccc(C=O)cc1,85.2%
25,Nc1n[nH]c2cccc(C#Cc3cccc(C(=O)Nc4cc(CN5CCOCC5)cc(C(F)(F)F)c4)c3)c12,16.6%
